# Results reported in the supplement of paper PMC8387472.
# Compound: NC(=O)c1ccc2nc(-c3ccc(Oc4ccc(Cl)cc4)cc3)[nH]c2c1 [Chk 2 inhibitor II (BML-277)]
# Test: fraction of microhomology deletions among edited reads; higher = more MH deletions
# Settings: mESC; 2uM; 72 h treatment, harvest day 5
row,Target,fraction of microhomology deletions among edited reads
1,"32.0 (DMSO control at this site: 1-bp insertion 0.03, MH deletion 0.85, edited 0.898) AGAAGTCCAGGATCAGGGGGACTGGGGTCGGGAGGGTGGGGCAGGAAGGAAGCCAGAATCA",0.918
2,"26.0 (DMSO control at this site: 1-bp insertion 0.518, MH deletion 0.262, edited 0.026) AGGGCGCGCCCCACGCACTCTGCGGCAAGTCCCTCTGCGGCAAGTCCTCGGCCCGGAAGAC",0.302
3,"34.0 (DMSO control at this site: 1-bp insertion 0.184, MH deletion 0.385, edited 0.103) ATTATAGGACCCTGAGGGAGCAGAGATGTGGGAATGGGGGCCGAGCCAATTGTGATGTAAG",0.486
4,"18.0 (DMSO control at this site: 1-bp insertion 0.114, MH deletion 0.789, edited 0.094) GCGCAAGTGCATAAGTTTTTCTTAAGGCGTGCCTTTAAGGCGTGCCTTTGTCGGTCCTGGA",0.812
5,"41.0 (DMSO control at this site: 1-bp insertion 0.022, MH deletion 0.754, edited 0.115) AAAGAGACAGCAGGTATGAATCCATCTTCCTGACCCTTGGGACCAGCCGGGGCAGTGAAGC",0.742
6,"47.0 (DMSO control at this site: 1-bp insertion 0.095, MH deletion 0.585, edited 0.118) GAGTGGTCCCGAGCCAGGAACTGTGTGTGTTGCAGGGGGGCAGTAACTCCCCAACTCCCTC",0.494
7,"35.0 (DMSO control at this site: 1-bp insertion 0.01, MH deletion 0.72, edited 0.098) CCACTTTTAGAGAGGGTGAAAATCATCAGTTATCATCAGGGCAACAAATTGCTTTCTCCTA",0.722
8,"16.0 (DMSO control at this site: 1-bp insertion 0.172, MH deletion 0.29, edited 0.05) CGGACTGCACACATGGGTAGGATCGTGCACGCGAGGTAGGATCGTGCACGCGAAGTTATTC",0.254
9,"19.0 (DMSO control at this site: 1-bp insertion 0.121, MH deletion 0.101, edited 0.057) TCTGCAGGGGTCGGAACCCGGGGGCTAGGGCTATCCCGGGGGCTAGGGCTATTAGCGAACC",0.207
10,"22.0 (DMSO control at this site: 1-bp insertion 0.573, MH deletion 0.229, edited 0.045) CTGATGGTTGAAGGATTTAGCCGGGGTCCTAGACGCCGGGGTCCTAGACGAAAGGGCCACG",0.201
11,"38.0 (DMSO control at this site: 1-bp insertion 0.063, MH deletion 0.487, edited 0.17) GGGCTGGGTGCTAAAATGAGGAGCTCCAAGAAGACTGAGGTGAACCTGGAGGCCCCTGAGC",0.495
12,"5.0 (DMSO control at this site: 1-bp insertion 0.214, MH deletion 0.567, edited 0.105) CGCTGACCCGAGACCTACGCGAACCGAAATCGGCGACCGGTGCGCAAGCAGGGCTGGCGTC",0.58
13,"1.0 (DMSO control at this site: 1-bp insertion 0.521, MH deletion 0.323, edited 0.141) GTGTCACAGTGCACGAGTGACGGGATAATGTGCTGACAGGTAATTGATAGGCTTCCAACTT",0.243
14,"0.0 (DMSO control at this site: 1-bp insertion 0.463, MH deletion 0.339, edited 0.14) AGGATTACCGAGACCTACGCGAACCGAAATCGCTGTCCGGTGCGCAAGCAGGGCTGGCGTC",0.331
15,"3.0 (DMSO control at this site: 1-bp insertion 0.109, MH deletion 0.149, edited 0.09) TGCTAGCGCCCCCACAAAGCGGACCAGCCAGCACTATAGGGAATAAGGCCAACTTGCACCC",0.237
16,"7.0 (DMSO control at this site: 1-bp insertion 0.128, MH deletion 0.374, edited 0.098) TACTCAACCGAGACCTACGCGAACCGAAATCGTATGCCGGTGCGCAAGCAGGGCTGGCGTC",0.38

row,Target,fraction of microhomology deletions among edited reads
1,"39.0 (DMSO control at this site: 1-bp insertion 0.328, MH deletion 0.371, edited 0.204) CTGCACAGTCACTTAGGATAGGAGAAGATGATGTATAGGGTTTAGTGGGAGATGTTGCAAG",0.372
2,21.0 CGATTGAGAGTCAAACGGGCCAGAAAACTCCGGGAACGGGCCAGAAAACTCCGGGGCATGG,0.226
3,"25.0 (DMSO control at this site: 1-bp insertion 0.017, MH deletion 0.774, edited 0.143) GGGCCTGAATGGTGTGGACATCTACTCGCTGGTGAGCTGGTGACTGAAAACATTCAGTGGC",0.767
4,"40.0 (DMSO control at this site: 1-bp insertion 0.072, MH deletion 0.192, edited 0.189) GCGAATCAACTGTTCAACAACAGCAGCAGCCACCTGGAGGACTACAGTGGCCTGTCCGTGT",0.181
5,"42.0 (DMSO control at this site: 1-bp insertion 0.145, MH deletion 0.655, edited 0.132) GGGCTAAACCTATGAGCACAGTAGAACTAAGGGTGGGTGGTGTAGCTAAAGAACTTGACCA",0.634
6,"28.0 (DMSO control at this site: 1-bp insertion 0.035, MH deletion 0.77, edited 0.142) TGGTTCTTCCTTTGTAGAGAGTGTTCATCTGGGAATCTGGGACTTGGATGAGACAATCATT",0.768
7,"2.0 (DMSO control at this site: 1-bp insertion 0.364, MH deletion 0.356, edited 0.125) GGTGCCCCCGAGACCTACGCGAACCGAAATCGATGTCCGGTGCGCAAGCAGGGCTGGCGTC",0.397
8,"4.0 (DMSO control at this site: 1-bp insertion 0.146, MH deletion 0.523, edited 0.125) ACGCCTTAGTGCACGAGTGACGGGATAATGTGGTCTCAGGTAATTGATAGGCTTCCAACTT",0.575
9,"29.0 (DMSO control at this site: 1-bp insertion 0.084, MH deletion 0.745, edited 0.133) TTGATGAACTTCCTCTTCTTCTCATGTCTCCGGTCTCCGGTAGGCCACGTGCATGGCCACT",0.741
10,"17.0 (DMSO control at this site: 1-bp insertion 0.112, MH deletion 0.348, edited 0.058) CCATAGCGCGATAAATATGACGGCTCATCCTGTATGACGGCTCATCCTGTATCAACTGTCC",0.35
11,"45.0 (DMSO control at this site: 1-bp insertion 0.017, MH deletion 0.666, edited 0.101) TTACACAGCATGAACTGCTAGGTGATGATGTCAGATTCGGTTTTACTAACTTCTCCAAAAA",0.617
12,"30.0 (DMSO control at this site: 1-bp insertion 0.074, MH deletion 0.67, edited 0.142) GAGCTGGCATGAGTATTTGTGCCACATGGCTCCCACATGGCTCCACATGCAAGTTTGAAAC",0.67
13,"44.0 (DMSO control at this site: 1-bp insertion 0.181, MH deletion 0.512, edited 0.123) ACACATACCTTCTTCGAGGCAGCCAGCATGATGAGACAGGTCTCCCACAAACACATCGTGT",0.539
14,"20.0 (DMSO control at this site: 1-bp insertion 0.349, MH deletion 0.138, edited 0.084) TACAGGTGTAGACTGGTTACGTGGCTGCGGAATTGACTGGTTACGTGGCTGCGGAATTTTG",0.203
15,"43.0 (DMSO control at this site: 1-bp insertion 0.134, MH deletion 0.714, edited 0.104) AGTTTAACTTACTCCGGCCAAAAAAGAACTGCACCTCTGGAGCGGGTTAGTGGTGGTGGTA",0.677
16,"33.0 (DMSO control at this site: 1-bp insertion 0.008, MH deletion 0.771, edited 0.112) CATTAAGAGCAGCTGCCGGCCCCCAAGTGGACAGAGCTGGCCCTGCTGATTCAACAGTGCA",0.712
